The source made the active and inactive calls. Unless noted, the rule behind the calls is not given here.
Columns and labels:
[1] = compounds binding Alexa647 anti-His antibody – biochemical, small-molecule microarray, 635 nm fluorescence, artefact control for SMM control protein annotation, primary screen (AID 1128); details: higher = more signal;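 note: score merges feature fluorescence with signal-to-noise for each printed compound spot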
[2] = test system: Human papillomavirus type 1a E7 protein (residues 1-88); assay: HPV1a E7 small-molecule binders, primary screen, biochemical, small-molecule microarray, residues 1-88, 635 nm (AID 1129); details: small-molecule microarray binding, fluorescence 635 nm; higher = more signal
[3] = target: Focal adhesion kinase 1 (Homo sapiens) (UniProt Q05397); assay: PTK2 protein binding on printed compound slides – biochemical, small-molecule microarray, 635/667 nm fluorescence, BSA, DTT, primary screen (AID 1130); details: 635 nm fluorescence, higher = more signal;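 note: composite of spot emission at 667 nm and signal to noise over triplicate slides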
Sequence of Focal adhesion kinase 1 (Homo sapiens) (Q05397 whole entry, looked up): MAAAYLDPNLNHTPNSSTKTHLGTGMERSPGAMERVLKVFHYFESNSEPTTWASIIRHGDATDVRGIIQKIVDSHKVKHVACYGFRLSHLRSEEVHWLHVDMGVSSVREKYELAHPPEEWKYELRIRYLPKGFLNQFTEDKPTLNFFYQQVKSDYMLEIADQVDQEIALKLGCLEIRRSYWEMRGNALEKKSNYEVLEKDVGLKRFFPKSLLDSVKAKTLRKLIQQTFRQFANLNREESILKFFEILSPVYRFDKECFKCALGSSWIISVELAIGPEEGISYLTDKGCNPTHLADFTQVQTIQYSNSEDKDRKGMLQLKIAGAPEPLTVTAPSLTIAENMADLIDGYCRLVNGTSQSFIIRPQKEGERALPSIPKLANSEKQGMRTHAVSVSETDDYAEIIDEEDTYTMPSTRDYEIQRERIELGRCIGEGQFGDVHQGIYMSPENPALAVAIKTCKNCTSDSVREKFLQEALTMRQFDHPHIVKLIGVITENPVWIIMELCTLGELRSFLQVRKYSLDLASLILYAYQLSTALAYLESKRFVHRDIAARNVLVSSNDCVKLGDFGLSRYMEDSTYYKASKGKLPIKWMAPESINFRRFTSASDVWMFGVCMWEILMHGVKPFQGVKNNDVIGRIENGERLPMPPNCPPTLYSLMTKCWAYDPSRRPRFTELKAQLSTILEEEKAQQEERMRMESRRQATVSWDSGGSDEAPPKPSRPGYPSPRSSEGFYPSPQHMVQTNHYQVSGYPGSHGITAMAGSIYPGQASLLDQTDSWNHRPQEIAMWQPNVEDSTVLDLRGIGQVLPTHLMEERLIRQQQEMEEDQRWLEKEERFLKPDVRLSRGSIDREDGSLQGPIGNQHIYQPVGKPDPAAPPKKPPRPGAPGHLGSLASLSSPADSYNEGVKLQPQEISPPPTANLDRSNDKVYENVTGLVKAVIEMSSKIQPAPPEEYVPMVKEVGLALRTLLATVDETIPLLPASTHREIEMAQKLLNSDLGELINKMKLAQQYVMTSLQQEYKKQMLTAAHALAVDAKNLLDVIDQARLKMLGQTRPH

[4] = test system: Fibrinogen (Alexa647-labelled); assay: Alexa647-fibrinogen binding to printed small molecules – biochemical, small-molecule microarray, 635/667 nm fluorescence, artefact control for SMM control-protein annotation, profiling panel (AID 1131); details: fibrinogen-A647 binding fluorescence, higher = more signal;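 note: z-score merges 667 nm fluorescence with per-spot signal-to-noise over triplicate slides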
[5] = target: Follistatin (Homo sapiens) (UniProt P19883); assay: FST protein binding to printed compounds – biochemical, small-molecule microarray, 635/667 nm fluorescence, primary screen (AID 1132); details: 635 nm fluorescence, higher = more signal
Sequence of Follistatin (Homo sapiens) (P19883 whole entry, looked up): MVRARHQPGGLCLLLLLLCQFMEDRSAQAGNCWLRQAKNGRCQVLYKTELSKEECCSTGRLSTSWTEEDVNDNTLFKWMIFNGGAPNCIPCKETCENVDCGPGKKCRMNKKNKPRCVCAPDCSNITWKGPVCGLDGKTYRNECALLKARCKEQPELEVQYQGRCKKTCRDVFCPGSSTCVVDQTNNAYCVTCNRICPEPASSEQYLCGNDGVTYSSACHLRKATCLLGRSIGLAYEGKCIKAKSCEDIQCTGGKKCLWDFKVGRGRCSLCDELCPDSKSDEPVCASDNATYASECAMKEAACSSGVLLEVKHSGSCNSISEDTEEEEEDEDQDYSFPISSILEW

[6] = target: Fibroblast growth factor 2 (Homo sapiens) (UniProt P09038); assay: basic fibroblast growth factor binding to printed compounds – biochemical, small-molecule microarray, 635/667 nm fluorescence, primary screen (AID 1133); details: FGF2, fluorescence 635/667, higher = more signal
Sequence of Fibroblast growth factor 2 (Homo sapiens) (P09038 whole entry, looked up): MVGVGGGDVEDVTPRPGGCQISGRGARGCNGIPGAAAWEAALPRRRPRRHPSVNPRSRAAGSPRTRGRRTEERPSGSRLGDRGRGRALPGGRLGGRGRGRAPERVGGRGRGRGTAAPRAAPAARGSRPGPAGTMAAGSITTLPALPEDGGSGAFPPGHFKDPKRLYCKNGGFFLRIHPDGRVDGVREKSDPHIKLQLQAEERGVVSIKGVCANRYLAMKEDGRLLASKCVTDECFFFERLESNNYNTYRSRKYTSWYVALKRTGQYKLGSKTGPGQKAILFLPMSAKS

[7] = JC-1 mitochondrial potential readout, lung cancer cells – cell-based, A549, JC-1 fluorescence, basal, 24 h, 100 nL, profiling panel (AID 1138); details: higher = more signal;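 note: A549 lung adenocarcinoma cells under basal conditions with no added stimulus; test concentration not given here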
[8] = test system: Lefty1; assay: Lefty1 protein binding to printed compounds – biochemical, small-molecule microarray, 635/667 nm fluorescence, primary screen (AID 1139); details: fluorescence 635/667, higher = more signal
[9] = test system: wheat germ agglutinin (Triticum aestivum), Alexa647-labelled; assay: Alexa647-WGA lectin binding to printed small molecules – biochemical, small-molecule microarray, 635/667 nm fluorescence, artefact control for SMM control-protein annotation, profiling panel (AID 1140); details: WGA-A647 binding, 635 nm fluorescence, higher = more signal;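 note: score merges 667 nm feature emission with signal to noise over triplicate slides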
[10] = target: Luciferin 4-monooxygenase (Photinus pyralis) (UniProt P08659); assay: inhibition of purified Photinus pyralis luciferase – biochemical, luminescence, purified enzyme, 2006 set, primary screen (AID 1141); details: purified firefly luciferase, SteadyGlo luminescence, 30 min; higher = more signal, called active from +8 up or from −8 down;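 note: cell-free assay with purified firefly luciferase at 100 ng per well in PBS; test concentration not given here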
Sequence of Luciferin 4-monooxygenase (Photinus pyralis) (P08659 whole entry, looked up): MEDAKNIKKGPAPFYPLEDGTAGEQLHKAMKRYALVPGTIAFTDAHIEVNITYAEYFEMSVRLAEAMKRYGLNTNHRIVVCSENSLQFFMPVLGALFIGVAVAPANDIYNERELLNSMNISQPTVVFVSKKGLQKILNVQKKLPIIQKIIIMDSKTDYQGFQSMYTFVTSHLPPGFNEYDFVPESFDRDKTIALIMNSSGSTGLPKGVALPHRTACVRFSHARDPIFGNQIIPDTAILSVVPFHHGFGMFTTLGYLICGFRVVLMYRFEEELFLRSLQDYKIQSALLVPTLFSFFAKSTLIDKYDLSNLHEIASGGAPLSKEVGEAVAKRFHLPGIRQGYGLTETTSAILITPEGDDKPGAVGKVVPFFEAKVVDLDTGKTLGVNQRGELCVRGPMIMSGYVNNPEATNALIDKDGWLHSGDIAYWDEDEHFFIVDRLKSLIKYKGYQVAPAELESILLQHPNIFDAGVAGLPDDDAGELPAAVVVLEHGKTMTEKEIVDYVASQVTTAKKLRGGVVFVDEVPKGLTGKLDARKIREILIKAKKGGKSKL

[11] = test system: Wnt5a (protein binding on small-molecule microarray); assay: small molecules binding Wnt5a protein – biophysical, small-molecule microarray, 635/667 nm fluorescence, primary screen (AID 1142); details: 635 nm fluorescence, higher = more signal;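 note: fluorescence read at 667 nm with signal to noise per printed feature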
[12] = ATP-based viability of Huh7 replicon cells – cell-based, CellTiter-Glo luminescence, basal, 48 h, cytotoxicity control for HCV replication inhibitor project, primary screen (AID 1143); details: higher = more signal, called active from +8 up or from −8 down;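 note: Huh7 hepatoma cells carrying a hepatitis C replication reporter with no stimulus; test concentration not given here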
[13] = Pseudomonas biofilm growth suppression – PAO1 strain, BacTiter-Glo luminescence, LB-PBS, primary screen (AID 1144); details: P. aeruginosa PAO1 biofilm, 12 h, higher = more signal
[14] = basal CRE-LacZ reporter activity in PC12 – cell-based, unstimulated, primary screen (AID 1145); details: no forskolin, luminescence, 4.5 h, higher = more signal, called active from +8 up or from −8 down
[15] = forskolin-driven CRE-LacZ activity in PC12 – cell-based, CRE-LacZ reporter, forskolin-stimulated, primary screen (AID 1146); details: luminescence, 4.5 h, higher = more signal, called active from +8 up or from −8 down;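 note: PC12 cells with 6xCRE LacZ reporter stimulated by forskolin 10 µM; beta-galactosidase reporter signal reflecting CREB driven transcription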
[16] = target: Streptavidin (Streptomyces avidinii) (UniProt P22629); assay: compounds binding control protein streptavidin – biophysical, small-molecule microarray, 635/667 nm fluorescence, artefact control for SMM compound annotation, primary screen (AID 1147); details: higher = more signal;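 note: signal reflects streptavidin binding to arrayed compounds as a control protein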
Sequence of Streptavidin (Streptomyces avidinii) (P22629 whole entry, looked up): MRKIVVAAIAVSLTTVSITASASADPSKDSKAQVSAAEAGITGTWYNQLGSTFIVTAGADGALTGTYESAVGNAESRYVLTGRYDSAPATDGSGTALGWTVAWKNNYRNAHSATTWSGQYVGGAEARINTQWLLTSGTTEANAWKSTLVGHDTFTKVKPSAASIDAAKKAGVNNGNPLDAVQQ

[17] = probe aInhba binding on compound microarray – biochemical, small-molecule microarray, 635/667 nm fluorescence, primary screen (AID 1148); details: higher = more signal;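 note: score merges 667nm spot fluorescence with signal-to-noise for antibody binding to printed compounds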
[18] = target: Torsin-1A (Homo sapiens) (UniProt O14656); assay: TOR1A wild-type binding on microarray – cell lysate, small-molecule microarray, lysate, 635/667 nm, primary screen (AID 1149); details: COS7 hTOR1A-WT lysate, 635 nm fluorescence, higher = more signal
Sequence of Torsin-1A (Homo sapiens) (O14656 whole entry, looked up): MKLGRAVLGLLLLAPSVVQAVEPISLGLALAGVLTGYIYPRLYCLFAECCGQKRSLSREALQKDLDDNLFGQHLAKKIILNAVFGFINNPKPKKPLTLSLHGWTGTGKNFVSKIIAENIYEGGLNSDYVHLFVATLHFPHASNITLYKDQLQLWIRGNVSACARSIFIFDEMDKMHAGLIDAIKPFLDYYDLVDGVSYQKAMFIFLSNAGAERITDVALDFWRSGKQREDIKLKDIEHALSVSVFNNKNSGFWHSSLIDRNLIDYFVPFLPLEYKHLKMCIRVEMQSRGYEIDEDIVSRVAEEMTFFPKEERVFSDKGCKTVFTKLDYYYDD

[19] = target: Torsin-1A (Homo sapiens) (UniProt O14656); assay: torsin A mutant lysate binding on microarrays – cell lysate, small-molecule microarray, COS7 lysate, 635/667 nm fluorescence, primary screen (AID 1150); details: COS7 hTOR1A mutant lysate, 635 nm fluorescence, higher = more signal;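 note: score pools 667 nm emission and signal to noise measuring lysate protein binding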
[20] = test system: Sonic hedgehog protein (Shh); assay: Sonic hedgehog microarray binding compounds – biochemical, small-molecule microarray, 635/667 nm fluorescence, primary screen (AID 1151); details: 635 nm fluorescence, higher = more signal;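 note: Shh protein binding to compounds spotted on small-molecule microarray slides; score combines spot fluorescence intensity with signal-to-noise across triplicate slides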

SMILES	composite z-score [1]	composite z-score [2]	composite z-score [3]	composite z-score [4]	composite z-score [5]	composite z-score [6]	z-score [7]	composite z-score [8]	composite z-score [9]	z-score [10]	composite z-score [11]	z-score [12]	z-score [13]	z-score [14]	z-score [15]	composite z-score [16]	composite z-score [17]	composite z-score [18]	composite z-score [19]	composite z-score [20]
COc1cc(NN2C(C(O)c3ccco3)C=CC3C(=O)N(C)C(=O)C32)cc(OC)c1OC (stereo not given)	1.04	0.388	-0.422	0.127	-0.0496	0.127	0.629	0.0051	0.793	-0.249 (inactive)	0.259	1.06 (inactive)	0.184 (inactive)	0.815 (inactive)	1.06 (inactive)	0.536	0.288	1.27	1.04	0.0765
CC(C)=C1C(=O)C(c2ccccc2)=C2CN3C(=O)N(CCc4ccccc4)C(=O)[C@]3(Cc3ccc(C(F)(F)F)cc3)[C@H]21	-0.0822	0.566	1.01	-0.0056	0.0359	-1.29	1.57	-1.16	0.8	0.359 (inactive)	-0.199	-0.28 (inactive)	0.408 (inactive)	0.966 (inactive)	0.96 (inactive)	0.37	0.23	-0.0473	-0.336	-1.18
CC(C)N1C(=O)C[C@@](C(=O)O)(c2ccc([N+](=O)[O-])cc2)[C@H]1c1ccc(CO)cc1	0.0886	-0.619	-0.0404	-1.14	-0.82	-0.798	0.993	-1.12	-0.76	-1.03 (inactive)	-0.0691	0.034 (inactive)	1.17 (inactive)	0.441 (inactive)	-0.303 (inactive)	-0.923	-0.0288	-0.254	-0.0237	-0.878
C=C[C@H]1C(C(=O)OCC)=CC[C@@H](c2ccccc2)N1S(=O)(=O)c1ccc(C)cc1	1.53	1.22	0.736	0.964	1.2	0.0703	3.33	0.325	0.677	0.26 (inactive)	0.197	-4.68 (inactive)	-0.376 (inactive)	-0.0137 (inactive)	0.299 (inactive)	0.767	0.13	0.683	0.508	0.056
COC(=O)[C@@]1(Cc2ccc(OC)cc2)[C@H]2c3cc(C(=O)N4CCCC4)n(CCc4c[nH]c5ccc(OC)cc45)c3C[C@H]2CN1C(=O)c1ccccc1	1.99	1.18	0.894	0.755	1.22	-0.904	0.675	-0.162	1.29	1.3 (inactive)	0.411	-3.16 (inactive)	0.717 (inactive)	0.201 (inactive)	-0.715 (inactive)	1.5	0.35	-0.0701	0.327	-0.565
CCOc1cc(C(O)C2C=CC3C(=O)NC(=O)C3N2Nc2ccc(Cl)cc2Cl)ccc1O (stereo not given)	-0.254	-0.537	0.725	0.332	-0.403	-0.744	-0.262	-1.33	0.235	0.445 (inactive)	-0.0753	0.625 (inactive)	-0.542 (inactive)	1 (inactive)	-0.323 (inactive)	-0.431	0.0427	-0.662	-0.141	-0.479
COCCOC(=O)N1C(=O)[C@@]2(c3cc(C#CC4(O)CCCCCC4)ccc31)[C@H](c1ccc(O)cc1)N1[C@H](c3ccccc3)[C@H](c3ccccc3)OC(=O)[C@H]1[C@@H]2C(=O)N1CCN(c2ncccn2)CC1	0.388	1.17	0.839	0.576	1.06	1.32	-0.976	0.497	0.417	-0.47 (inactive)	0.623	-1.53 (inactive)	-0.127 (inactive)	-0.141 (inactive)	0.0053 (inactive)	1.33	-0.0918	0.49	0.813	0.185
C=CCN1C(=O)[C@]2(CCS(=O)(=O)c3ccccc3)N=C(c3ccc(OCCCO)cc3)O[C@@H]2c2ccccc21	2.73	1.23	1.29	0.891	1.31	1.47	1.3	0.825	1.19	-2.23 (inactive)	0.782	-3.58 (inactive)	-0.492 (inactive)	1.8 (inactive)	-1.11 (inactive)	0.479	0.0841	0.659	0.573	1.65
CN(C)C(=O)[C@]1(Cc2ccccc2CN=[N+]=[N-])N=C(c2ccc(OCCCO)cc2)O[C@@H]1c1ccccc1	2.24	1.22	0.48	0.947	0.987	0.658	-0.439	0.035	1.02	0.582 (inactive)	0.682	-5.61 (inactive)	-0.528 (inactive)	0.502 (inactive)	-0.579 (inactive)	0.792	0.111	0.178	0.729	-0.18
COc1cc(NN2C(C(O)c3ccc(N(C)C)cc3)C=CC3C(=O)N(c4ccccc4)C(=O)C32)cc(OC)c1OC (stereo not given)	0.555	1.03	0.0507	0.945	1.22	-0.223	0.0531	0.0646	0.885	0.11 (inactive)	0.0759	-2.89 (inactive)	-0.414 (inactive)	-0.136 (inactive)	-0.259 (inactive)	0.535	0.242	-0.223	0.419	-0.254
